Experimental data: PubChem BioAssay AID1159580 (chemical genetic matrix, 2015)
“And” between values parts separate entries of the source, which are not always exact repeats. Equal values may be shown once. Screen size: about 5,500 compounds; about 2,000 (36%) were called active. Another 18% or so got no clear call; they are omitted. No stated cut-off is given here; in the data, active means normalized growth mostly below about 0.91 (no sharp cut-off); inconclusive means no clear call, values can overlap the other calls; inactive means mostly above about 0.92. The list shows a part of the results.

Assay: chemical genetic growth profiling, strain panel (AID 1159580);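 further: tested at 20 µM; growth read once vehicle control cultures reached saturation at 30 °C; 1 = growth at the plate median or of vehicle wells; lower values mean less growth of the strain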
Conditions: S. cerevisiae deletion strains, growth OD

Measured: normalized growth

Cc1cc(=O)[nH]c(=S)[nH]1
inactive: locus YAL013W, strain DEP1, hits give low values 1.01 | locus YAL021C, strain ccr4, hits give low values 0.956 | locus YAL026C, strain drs2, hits give low values 0.974 | locus YAL030W, strain snc1, hits give low values 0.98 | locus YBL061C, strain skt5, hits give low values 0.987 | locus YBR009C, strain hhf1, hits give low values 0.954 | locus YBR021W, strain FUR4, hits give low values 0.986 | locus YBR023C, strain chs3, hits give low values 0.977 | locus YBR171W, strain sec66, hits give low values 0.987 | locus YBR229C, strain ROT2, hits give low values 1.01 | locus YBR231C, strain swc5, hits give low values 0.989 | locus YBR279W, strain paf1, hits give low values 0.973 | locus YCL011C, strain gbp2, hits give low values 0.964 | locus YCL016C, strain dcc1, hits give low values 0.96 | locus YCL029C, strain bik1, hits give low values 1.02 | locus YCL061C, strain MRC1, hits give low values 0.926 | locus YCL069W, strain vba3, hits give low values 0.97 | locus YCR088W, strain abp1, hits give low values 0.978 | locus YDL005C, strain med2, hits give low values 0.97 | locus YDL035C, strain GPR1, hits give low values 0.993 | locus YDL040C, strain nat1, hits give low values 0.977 | locus YDL074C, strain BRE1, hits give low values 1.03 | locus YDL101C, strain DUN1, hits give low values 1.03 | locus YDL134C, strain PPH21, hits give low values 1 | locus YDL185W, strain tfp1, hits give low values 1.02 | locus YDL192W, strain arf1, hits give low values 1 | locus YDR001C, strain nth1, hits give low values 0.972 | locus YDR069C, strain doa4, hits give low values 0.982 | locus YDR101C, strain arx1, hits give low values 0.998 | locus YDR137W, strain rgp1, hits give low values 0.958 | locus YDR150W, strain NUM1, hits give low values 1.01 | locus YDR159W, strain sac3, hits give low values 0.937 | locus YDR162C, strain NBP2, hits give low values 1.01 | locus YDR195W, strain ref2 0.948 | locus YDR297W, strain sur2, hits give low values 0.963 | locus YDR318W, strain mcm21, hits give low values 1.03 | locus YDR334W, strain swr1, hits give low values 0.973 | locus YDR335W, strain msn5, hits give low values 0.968 | locus YDR388W, hits give low values 1.01 | locus YDR392W, strain spt3, hits give low values 0.929 | locus YDR502C, strain sam2, hits give low values 0.999 | locus YEL003W, strain gim4, hits give low values 0.965 | locus YEL037C, strain rad23, hits give low values 0.98 | locus YEL061C, strain CIN8 (second series), hits give low values 0.973 | locus YEL061C, strain CIN8, hits give low values 1 | locus YER015W, strain faa2, hits give low values 0.989 | locus YER016W, strain bim1, hits give low values 0.938 | locus YER110C, hits give low values 1.01 | locus YER111C, strain swi4, hits give low values 0.976 | locus YER155C, strain BEM2 (second series), hits give low values 1.01 | locus YER155C, strain BEM2, hits give low values 1.01 | locus YER167W, strain BCK2, hits give low values 0.996 | locus YFR010W, strain ubp6, hits give low values 0.97 | locus YGL078C, strain dbp3, hits give low values 0.991 | locus YGL086W, strain mad1, hits give low values 1 | locus YGL167C, strain pmr1, hits give low values 0.968 | locus YGL173C, strain kem1, hits give low values 0.968 | locus YGL227W, strain vid30, hits give low values 0.986 | locus YGL240W, strain doc1, hits give low values 0.988 | locus YGL248W, strain PDE1, hits give low values 1.01 | locus YGL253W, strain hxk2, hits give low values 0.949 | locus YGR078C, strain PAC10, hits give low values 1.02 | locus YGR135W, strain pre9, hits give low values 1 | locus YGR229C, strain SMI1, hits give low values 1.01 | locus YGR252W, strain gcn5, hits give low values 0.978 | locus YHR013C, strain ard1, hits give low values 0.914 | locus YHR027C, strain rpn1, hits give low values 0.965 | locus YHR030C, strain SLT2, hits give low values 1.01 and 1.08 | locus YHR079C, strain IRE1 (second series), hits give low values 1.01 | locus YHR079C, strain IRE1, hits give low values 1.05 | locus YHR094C, strain hxt1, hits give low values 1.01 | locus YHR129C, strain ARP1, hits give low values 1.02 | locus YHR142W, strain chs7, hits give low values 0.952 | locus YHR200W, strain rpn10, hits give low values 1 | locus YIL066C, strain RNR3, hits give low values 1.01 | locus YIL073C, strain SPO22, hits give low values 1.04 | locus YIL125W, strain kgd1, hits give low values 1 | locus YIR030C, strain dcg1, hits give low values 1 | locus YJL092W, strain hpr5, hits give low values 0.987 | locus YJL095W, strain BCK1 (second series), hits give low values 0.978 | locus YJL095W, strain BCK1, hits give low values 1.04 | locus YJL115W, strain asf1, hits give low values 0.97 | locus YJL129C, strain trk1, hits give low values 0.971 | locus YJL134W, strain LCB3, hits give low values 1.01 | locus YJL154C, strain vps35, hits give low values 0.972 | locus YJL164C, strain tpk1, hits give low values 0.947 | locus YJL166W, strain qcr8, hits give low values 0.976 | locus YJL168C, strain set2, hits give low values 1.01 | locus YJL187C, strain SWE1 (second series), hits give low values 1.03 | locus YJL187C, strain SWE1, hits give low values 0.976 | locus YJR043C, strain POL32, hits give low values 1.02 | locus YJR066W, strain TOR1, hits give low values 0.996
